From PubChem
A selection: hits, their analogues and other compounds. The true share with any hit is near 22%.
CYP2C19 activ: activators of human cytochrome P450 2C19; 96,000 tested, under 10 active; P33261; AID 1025; recombinant CYP2C19, luciferin-H EGE luminescence; hits give high values; 0 = fully inhibited enzyme, 1 = untreated enzyme; activation factor at 5 µM;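 active means activation factor of at least 2 at 5 µM in the primary screen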;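 further: 0 = wells with 2.5 mM tranylcypromine and 1 = vehicle-only wells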
CYP2C9 inh: inhibitors of human CYP2C9; CYP2C9 Supersomes, luciferin-H conversion, luminescence; inhibition, % at 5 µM; actives 20% (n = 96,000); P11712;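 active means blocking of liver enzyme CYP2C9 beyond about 50% at 5 µM, limit read from the data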
Target sequence (P11712 whole entry, looked up): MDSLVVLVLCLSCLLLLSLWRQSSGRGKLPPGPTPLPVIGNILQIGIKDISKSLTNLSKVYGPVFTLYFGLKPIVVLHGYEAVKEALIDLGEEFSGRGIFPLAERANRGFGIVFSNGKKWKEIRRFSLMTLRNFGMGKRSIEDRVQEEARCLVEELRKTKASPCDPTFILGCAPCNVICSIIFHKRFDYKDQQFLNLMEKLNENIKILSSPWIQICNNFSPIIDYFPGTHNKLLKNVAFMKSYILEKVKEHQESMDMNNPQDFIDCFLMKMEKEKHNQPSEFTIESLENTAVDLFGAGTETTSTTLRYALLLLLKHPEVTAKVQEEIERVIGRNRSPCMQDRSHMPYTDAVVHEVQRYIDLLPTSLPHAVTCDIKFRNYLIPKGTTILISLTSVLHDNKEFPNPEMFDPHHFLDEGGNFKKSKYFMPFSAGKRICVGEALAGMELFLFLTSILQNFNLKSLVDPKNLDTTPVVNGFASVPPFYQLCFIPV
CYP2C19 inhib: inhibitors of human CYP2C19; CYP2C19 Supersomes, luciferin-H EGE luminescence, 30 min; inhibition, % at 5 µM; actives 21% (n = 96,000); AID 778;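 active means CYP2C19 inhibition above a set limit at 5 µM in the primary screen, cut at about 50% in these data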;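 further: plate controls were negative control wells for no effect and 2.5 mM tranylcypromine positive control for full effect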
Measles CPE: protection of cells from measles virus | actives 1.5% (n = 140,000) | protection (pct of control), % at 4 µM | Measles virus-infected cells, CPE protection, absorbance; in the data active means protection mostly above about 24%, no sharp cut-off; inactive means mostly below about 26%
CYP2C9 act: increases human cytochrome P450 2C9 activity; P11712; recombinant CYP2C9, luciferin-H conversion, luminescence; hits give high values; factor 1 = untreated enzyme, 0 = blocked; activation factor at 5 µM; actives 1.4% (n = 96,000);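 active means activation factor of 2 or more for CYP2C9 at a 5 µM dose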;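 further: 0 = sulfaphenazole-blocked wells and 1 = vehicle-only wells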
Starred values were filed as active, the others as inactive.

Results for CNC(=O)c1ccc(-c2sc3nc(N4CCOCC4)c4c(c3c2N)CCCC4)o1 ?
CYP2C19 activ: 0.1; CYP2C9 inh: 94.2*; CYP2C19 inhib: 91.9*; Measles CPE: 22.0; CYP2C9 act: 0.1

How did Cc1ccc(S(=O)(=O)NC(C)C(c2cccs2)N2CCOCC2)cc1 (centres undefined) do in these assays?
Measles CPE: 5.3

Results for Cc1nc2c(c(=O)n1CCC(C)C)c1nc3ccccc3nc1n2Cc1ccc2c(c1)OCO2 ?
CYP2C19 activ: 0.8; CYP2C9 inh: 58.2*; CYP2C19 inhib: 22.1; CYP2C9 act: 0.4

How did NC(=O)NC(Cc1ccccc1)c1ccccc1 (centres undefined) do in these assays?
CYP2C19 activ: 0.5; CYP2C9 inh: 2.0; CYP2C19 inhib: 46.9; Measles CPE: 0.3; CYP2C9 act: 1

How did O=C1CC(NCc2ccco2)C(=O)N1CCc1ccccc1 (centres undefined) do in these assays?
CYP2C19 activ: 0.5; CYP2C9 inh: 2.1; CYP2C19 inhib: 48.0; Measles CPE: 27.0; CYP2C9 act: 1

How did CC(C)n1c(NCc2ccc(N(C)C)cc2)nc2ccccc21 do in these assays?
Measles CPE: 20.1

Results for O=C(NC1CCCCC1)Sc1ccc(Cl)cc1 ?
CYP2C19 activ: 0.8; CYP2C9 inh: 41.8; CYP2C19 inhib: 19.8; Measles CPE: 7.4; CYP2C9 act: 0.6

What do the screens show for `O=C(NCc1cc(C(F)(F)F)cc(C(F)(F)F)c1)C1CC(c2cccc([N+](=O)[O-])c2)=NO1` (centres undefined)?
CYP2C19 activ: 1; CYP2C9 inh: -21.8; CYP2C19 inhib: -3.6; Measles CPE: 3.7; CYP2C9 act: 1.2

How did C=CCSc1nnc2c(n1)OC=Nc1ccc(Br)cc1-2 do in these assays?
CYP2C19 activ: 0.5; CYP2C9 inh: 60.4*; CYP2C19 inhib: 52.6*; Measles CPE: 11.1; CYP2C9 act: 0.4

What do the screens show for `CCOC(=O)c1cccc(NC(=O)CSc2nnc(-c3ccoc3C)n2CCOC)c1`?
CYP2C19 activ: 0.2; CYP2C9 inh: 89.0*; CYP2C19 inhib: 82.9*; Measles CPE: 2.0; CYP2C9 act: 0.1

How did Cc1cc(NC(=O)CSc2nnc(-c3ccc4c(c3)OCCO4)o2)no1 do in these assays?
CYP2C19 activ: 0.5; CYP2C9 inh: 40.6; CYP2C19 inhib: 48.6; Measles CPE: 6.2; CYP2C9 act: 0.6

How did O=C(NC1CC1)c1ccc(S(=O)(=O)NC2CCCCCC2)cc1 do in these assays?
CYP2C19 activ: 0.5; CYP2C9 inh: 34.9; CYP2C19 inhib: 53.7*; Measles CPE: 1.4; CYP2C9 act: 0.7

Results for CC(C)Cc1ccc(/C=C/C(=O)NC2CC2)cc1 ?
Measles CPE: 7.3

How did Cc1ccc(-n2c(Cn3nc(C(F)F)cc3C(F)F)n[nH]c2=S)cc1 do in these assays?
CYP2C19 activ: 0.9; CYP2C9 inh: 7.7; CYP2C19 inhib: 12.3; Measles CPE: 4.2; CYP2C9 act: 0.9

What do the screens show for `O=C(NC1CCCC1)C1CCCN(S(=O)(=O)c2cccc3cccnc23)C1` (centres undefined)?
CYP2C19 activ: 0.9; CYP2C9 inh: -160.4; CYP2C19 inhib: 7.5; Measles CPE: 9.1; CYP2C9 act: 2.6*

Results for c1ccc(SCc2nc(-c3ccncc3)no2)cc1 ?
CYP2C19 activ: 0; CYP2C9 inh: 82.8*; CYP2C19 inhib: 95.5*; Measles CPE: 24.7; CYP2C9 act: 0.2

What do the screens show for `O=C(OC(C(=O)NC1CCCC1)c1ccccn1)c1cccs1` (centres undefined)?
CYP2C19 activ: 0.9; CYP2C9 inh: -0.4; CYP2C19 inhib: 5.9; Measles CPE: 9.9; CYP2C9 act: 1

What do the screens show for `CCc1nnc(NC(=O)C2CCN(c3nc(C)cc(C)n3)CC2)s1`?
CYP2C19 activ: 1; CYP2C9 inh: 24.1; CYP2C19 inhib: -2.7; Measles CPE: 9.3; CYP2C9 act: 0.8

How did CCOc1ccccc1NC(=O)C1CCCN(S(=O)(=O)c2ccc(OC)c(C)c2)C1 (centres undefined) do in these assays?
CYP2C19 activ: 0.1; CYP2C9 inh: 5.1; CYP2C19 inhib: 92.8*; Measles CPE: 3.1; CYP2C9 act: 0.9

What do the screens show for `COc1ccc(COc2ccccc2C(=O)NCc2ccccc2)cc1F`?
Measles CPE: 8.3

Results for CCC1SC(N)=NC1=O (centres undefined) ?
CYP2C19 activ: 1.2; CYP2C9 inh: -26.9; CYP2C19 inhib: -16.1; Measles CPE: 5.6; CYP2C9 act: 1.3

How did O=C(C1CC1)N(CCN(Cc1ccccc1)C(=O)C1CC1)Cc1ccccc1 do in these assays?
CYP2C19 activ: 0.5; CYP2C9 inh: 27.5; CYP2C19 inhib: 54.1*; Measles CPE: 5.0; CYP2C9 act: 0.7

Results for Cc1ccc(/C=C/C(=O)Nc2nnc(C)s2)o1 ?
Measles CPE: 20.1*
